“And” between values parts separate entries of the source, which are not always exact repeats. Equal entries are not always repeated. About 820 (0.21%) of roughly 390,000 compounds were called active. Another 3% or so got no clear call; they are omitted. The call rests on the fitted dose curve; in most records, active means well fitted inhibition curve with a large enough effect; inconclusive means small, poorly fitted or top-dose-only effect, or another doubt; inactive means no such curve, though single readings can be large or run the other way. Shown is part of a subset that was picked to be rich in actives. Where a call stands in place of a potency, no number is given. More than one record can exist for a structure, and the calls need not agree.
target: Histone acetyltransferase KAT2A (Homo sapiens) (UniProt Q92830); experiment: qHTS Assay for Inhibitors of GCN5L2; conditions: GCN5L2 HAT assay, ThioGlo1 CoA-SH fluorescence; series mostly up to 58.9 µM
Text: Histone acetyltransferase (HAT) enzymes transfer a […] group from acetyl-coenzyme A to the epsilon-amino group of conserved lysine residues of N-terminal histone tails. Acetylation results in charge neutralization of this positively charged amino acid, decreasing interactions with the […] backbone and making the DNA more accessible for transcription. HATs have been recognized as an emerging drug target for treatment of cancer, diabetes, asthma, chronic obstructive pulmonary disease, cardiac disease, and viral infection. Protein identified with HAT activity include the […] like 2 (GCN5L2, a.ka. Histone acetyltransferase KAT2A) which acetylates histone H3 at Lys9, 14, 18, 13, and to lesser extent histones H4 and H2B. This activates transcription of the gene by modulating chromatin structure and installing the acetyllysine recognition mark for bromodomain-containing coactivator proteins.
A quantitative high throughput screen was developed to identify small molecule inhibitors. The assay is based on the principle that it measures formation of reduced CoA with the pro-fluorescent maleimide derivative ThioGlo1 that becomes fluorescent upon reaction with the free thiol of CoA.
A large number of artifacts are expected in this primary screen, compounded by the assay format (fluorescent artifacts) and by the high top concentration tested for each substance. This BioAssay data deposition should be used with caution, and counterscreen and secondary assay validation is essential since very few actives from the primary screen are expected to be true inhibitors of GCN5L2.
[2] Yasgar, et al. Compound Management for Quantitative High-Throughput Screening. JALA. 2008 Apr;13(2):79-89.
[3] Inglese, et al. Quantitative high-throughput screening: a titration-based approach that efficiently identifies biological activities in large chemical libraries. Proc Natl Acad Sci. 1;103(31):11473-8. 2006. PMID: 16864780
NIH Molecular Libraries Probe Production Network [MLPCN]
NIH Chemical Genomics Center [NCGC]
Structural Genomics Consortium (SGC)
To each well of a 1,536w plate, 3ul of GCN5L2 (final concentration 20nM, in 50mM HEPES, 0.1mM EDTA (pH 7.5), 0.01% Tween-20 buffer) are added using a Kalypsys dispenser. Only buffer is added to some wells as a control. A Kalypsys pin-tool transferred 23nl of library compound solution in DMSO to each well, as well as the control inhibit garcinol. . Following a 15 min incubation of enzyme with compounds at room temperature, 1ul mixture of ThioGlo1 (50uM final), H3(1-25) peptide (75uM final), and Acetyl-CoA (70uM final) is added. Plates are read immediately on the ViewLux (PerkinElmer) (Ex340nm/Em540nm) for a 0 min read, incubated for 20 min at room temperature, and read again on the ViewLux with the same settings. The initial read was carried out to identify compounds that are potentially fluorescent.
Potency means the concentration at half of the fitted maximal effect.

Sequence of Histone acetyltransferase KAT2A (Homo sapiens) (Q92830 whole entry, looked up): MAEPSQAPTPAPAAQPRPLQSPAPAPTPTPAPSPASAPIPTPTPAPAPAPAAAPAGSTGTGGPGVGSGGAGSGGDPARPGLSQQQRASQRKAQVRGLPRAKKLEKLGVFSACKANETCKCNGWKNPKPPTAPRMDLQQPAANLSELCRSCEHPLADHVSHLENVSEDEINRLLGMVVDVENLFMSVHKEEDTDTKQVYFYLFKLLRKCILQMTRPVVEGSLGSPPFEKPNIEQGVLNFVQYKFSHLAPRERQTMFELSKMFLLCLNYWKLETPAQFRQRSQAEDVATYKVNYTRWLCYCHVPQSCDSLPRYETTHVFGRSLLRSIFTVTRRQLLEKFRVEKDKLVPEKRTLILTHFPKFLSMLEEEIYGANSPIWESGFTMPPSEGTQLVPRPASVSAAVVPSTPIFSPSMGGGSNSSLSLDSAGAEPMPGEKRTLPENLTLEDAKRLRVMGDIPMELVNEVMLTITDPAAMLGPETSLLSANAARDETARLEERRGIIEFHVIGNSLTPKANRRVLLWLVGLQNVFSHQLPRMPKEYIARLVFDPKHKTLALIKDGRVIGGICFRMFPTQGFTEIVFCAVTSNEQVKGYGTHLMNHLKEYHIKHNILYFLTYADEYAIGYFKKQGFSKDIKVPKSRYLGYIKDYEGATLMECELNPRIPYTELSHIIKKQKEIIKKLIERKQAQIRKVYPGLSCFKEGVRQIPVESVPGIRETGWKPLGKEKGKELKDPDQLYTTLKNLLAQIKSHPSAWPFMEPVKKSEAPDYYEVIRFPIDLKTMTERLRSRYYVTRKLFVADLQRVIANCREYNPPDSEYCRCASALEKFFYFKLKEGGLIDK

SMILES | Potency | activity change, negative = inhibition
COC(=O)N1C(c2ccccc2)C1c1ccccc1 (stereo not given) | inactive | 
COc1ccc2c3c1O[C@H]1C[C@@H](O)C=C[C@@]31CCN(C)C2 | inactive | 
CC(C)=CCC[C@]1(C)[C@@H](CC=C(C)C)C[C@@]2(CC=C(C)C)C(=O)[C@]1(C(=O)C(C)C)C(=O)C(CC=C(C)C)=C2O | 28.2 µM (active) | 
CO[C@@H]1C[C@@H](C[C@H]2CC[C@H](C)[C@@H]([C@@H](C)C(=O)O)O2)O[C@]2(O[C@](C)([C@H]3CC[C@@](C)(C4OC([C@H]5O[C@@](O)(CO)[C@H](C)C[C@@H]5C)C[C@@H]4C)O3)C[C@H]2C)[C@@H]1C (stereo not given in full) | inactive | 
CCCCCCCCCCCCN=C(N)N | inactive | 
CCN(CC)c1nc(C)cc(OP(=S)(OC)OC)n1 | inactive | 
CC(=O)c1c(O)c(C)c(O)c(Cc2c(O)c3c(c(C(=O)/C=C\c4ccccc4)c2O)OC(C)(C)C=C3)c1O | 35.5 µM (active) | 
C[C@]12O[C@H](C[C@@]1(O)C(=O)O)n1c3ccccc3c3c4c(c5c6ccccc6n2c5c31)CNC4=O | inactive | 
CN(C)C[C@H]1CCCC[C@]1(O)c1cccc(O)c1 | inactive | 
CC(C)C(N)C(=O)OCCOCn1cnc2c(=O)[nH]c(N)nc21 (stereo not given) | inactive | 
COc1ccc2[nH]cc(CCNCc3ccc(Br)cc3)c2c1 | inactive | 
COC([CH2][Hg])CNC(=O)c1ccccc1OCC(=O)O (stereo not given) | 0.891 µM (active) | 
CCCN(C/C=C/I)C1CCc2ccc(O)cc2C1 (stereo not given) | inactive | 
CN1CCCC(=C(c2cccs2)c2cccs2)C1 | inactive | 
CC(C)(c1ccc(OC[C@@H]2CO2)cc1)c1ccc(OC[C@H]2CO2)cc1 | inactive | 
C[C@H]1C/C=C/[C@@H]2[C@@H]3O[C@]3(C)[C@@H](C)[C@H]3[C@H](Cc4ccccc4)NC(=O)[C@]32OC(=O)O/C=C/[C@](C)(O)C1=O | inactive | 
COc1ccc(N2C(=O)/C(=C/c3ccco3)C(=O)NC2=S)cc1 | 17.8 µM (active) | 
CCC(C)C(=O)O[C@@H]1C[C@@]2(C)C(c3ccoc3)OC(=O)CC23OC2(C)O[C@@]14[C@@]1(C)C(CC(=O)OC)C5(C)CC1(O)C(O)(C5OC(=O)C1(C)OC1C)C(OC(C)=O)[C@@]34O2 (stereo not given in full) | inactive | 
CC[C@@H]1CN2CC[C@@H]1C[C@H]2[C@H](O)c1ccnc2ccc(OC)cc12 | inactive | 
O=C1CCc2cccc3c2N1CC3 | inactive | 
CC(C)(Cc1c[nH]c2ccc(Cl)cc12)NCCOc1ccccc1OCC1CC1 | inactive | 
CCCCC/C=C\C/C=C\C/C=C\C/C=C\CCCCCC(=O)NCCO | inactive | 
NCCc1c[nH]c2ccc(O)cc12 | inactive and 11.2 µM (active) | 

SMILES | Potency | activity change, negative = inhibition
CCCCCCCCCCCCCC(=O)O[C@@H]1[C@@H](C)[C@@]2(O)[C@@H](C=C(CO)C[C@]3(O)C(=O)C(C)=C[C@@H]23)[C@@H]2C(C)(C)[C@]12OC(C)=O | inactive | 
N#Cc1cc(Br)c(O)c(Br)c1 | inactive | 
Cc1cccc2c(CCN)c[nH]c12 | inactive | 
CNCC[C@H](Oc1ccc(C(F)(F)F)cc1)c1ccccc1 | inactive and 8.91 µM (active) | 
CC(C)(O)c1[se]c2ccccc2c1I | inactive | 
CC(=O)c1c(O)c(C)c(O)c(Cc2c(O)c3c(c(C(=O)/C=C/c4ccccc4)c2O)OC(C)(C)C=C3)c1O | inactive and 11.2 µM (active) | 
C[C@@H]1C[C@H]2CC[C@H](O2)[C@H](C)C(=O)O[C@@H](C)C[C@@H]2CC[C@@H](O2)[C@@H](C)C(=O)O[C@H](C)C[C@H]2CC[C@H](O2)[C@H](C)C(=O)O[C@@H](C)C[C@@H]2CC[C@@H](O2)[C@@H](C)C(=O)O1 | inactive | 
CCOc1ccc(S(=O)(=O)NCc2ccc3c(c2)OCO3)cc1C | inactive | 
C=CCN1CCC2(C)c3cc(O)ccc3CC1[C@@H]2C (stereo not given in full) | inactive | 
Nc1ccc(-c2ccc(N)c(N)c2)cc1N | inactive | 
c1ccc(N2CC[C@@]3(CCCNC3)C2)nc1 | inactive | 
CC(=O)[O][Sn]([c]1ccccc1)([c]1ccccc1)[c]1ccccc1 | 4.47 µM (active) | 
CN(C)[C@@H]1C(=O)C(C(N)=O)=C(O)[C@@]2(O)C(=O)C3=C(O)c4c(O)cccc4[C@@](C)(O)C3CC12 (stereo not given in full) | inactive | 
N#Cc1c(Cl)c(Cl)c(Cl)c(C#N)c1Cl | inactive | 
C[C@]12CC[C@@H]3c4ccc(O)cc4C[C@@H](CCCCCCCCCS(=O)CCCC(F)(F)C(F)(F)F)C3[C@@H]1CC[C@@H]2O (stereo not given in full) | inactive | 
CCCCC/C=C\C/C=C\C/C=C\C=C\[C@H](CCCC(=O)O)OO | inactive | 
COc1ccccc1-c1[se]c2ccccc2c1I | inactive | 
N#CC(C#N)=Cc1cc(O)c(O)c([N+](=O)[O-])c1 | inactive | 
CN[C@@H]1C[C@H]2O[C@@](C)([C@@H]1OC)n1c3ccccc3c3c4c(c5c6ccccc6n2c5c31)C(=O)NC4 |  | 4.47% [at 12.7 µM] (inactive)
CC(=O)Oc1ccccc1C(=O)Nc1ncc([N+](=O)[O-])s1 | inactive | 
Cc1cccc2c3c(ccc12)C1=C(C(=O)C3=O)C(C)CO1 (stereo not given) | 31.6 µM (active) | 
COc1ccc2c3c1OC1CC(O)C=C[C@@]31CCN(C)C2 (stereo not given in full) | inactive | 

Source: PubChem BioAssay AID504327 (National Center for Advancing Translational Sciences (NCATS), 2011)
